Measured values reported in PubChem BioAssay.
Calls of active or inactive are those of the source.

How the values were obtained:
[1] = system: Human papillomavirus type 1a protein E7 (residues 44-93); assay: small molecules binding HPV E7 44-93 – biochemical, small-molecule microarray, residues 44-93, 635 nm fluorescence, primary screen (AID 1108); conditions: fluorescence 635 nm, higher = more signal;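 also: E7 fragment applied at 1 µg/mL in TBST for 1 h at 4 C; score combines spot fluorescence with its signal to noise ratio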
[2] = hepatitis C replication reporter changes, two-sided – Huh7 cells, luciferase reporter, HCV replication inhibitor project, primary screen (AID 1109); conditions: Huh7 HCV replicon luciferase reporter, 48 h; higher = more signal;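 also: huh7 hepatoma cells harbouring a luciferase neomycin HCV replicon reporter; luciferase luminescence as measure of HCV replicon replication; test concentration not given here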
[3] = biological target: Left-right determination factor 2 (Homo sapiens) (UniProt O00292); assay: small molecules binding LEFTY2 protein – biochemical, small-molecule microarray, 635 nm fluorescence scan, primary screen (AID 1110); conditions: higher = more signal
[4] = biological target: Calmodulin-1 (Homo sapiens) (UniProt P0DP23); assay: small molecules binding calmodulin-1 with EGTA – biochemical, small-molecule microarray, Cy5-labelled CALM1, profiling panel (AID 1111); conditions: Cy5-CALM1 binding fluorescence, higher = more signal;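 also: labelled calmodulin applied in Tris saline Tween buffer holding calcium plus EGTA and DTT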
[5] = biological target: Calmodulin-1 (Homo sapiens) (UniProt P0DP23); assay: small molecules binding Ca-loaded calmodulin-1 – biochemical, small-molecule microarray, Cy5-labelled CALM1, plus calcium, artefact control for SMM control-protein annotation, profiling panel (AID 1112); conditions: Cy5-CALM1 binding fluorescence, higher = more signal;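 also: score merges spot fluorescence with signal to noise from triplicate slides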
[6] = probe aWnt5a binding to arrayed compounds – biochemical, biotinylated probe, 635/667 nm fluorescence, primary screen (AID 1113); conditions: small-molecule microarray, higher = more signal;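 also: score merges 667 nm fluorescence intensity with signal-to-noise per printed feature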
[7] = probe aShh binding to arrayed compounds – biochemical, biotinylated probe, 635/667 nm fluorescence, primary screen (AID 1114); conditions: small-molecule microarray, higher = more signal;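 also: probe is biotin-labelled aShh protein from a stem cell growth factor screen; measures binding of labelled protein to compounds printed on the slide; score merges feature fluorescence at 667 nm with signal-to-noise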
[8] = probe aNog binding to arrayed compounds – biochemical, biotinylated probe, 635/667 nm fluorescence, primary screen (AID 1115); conditions: small-molecule microarray, higher = more signal;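 also: probe is biotinylated aNog protein used at 0.15 µg/mL for 1 h at 4 C; z-score combines 667 nm fluorescence of each spot with its signal to noise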
[9] = biological target: Torsin-1A-interacting protein 1 (Homo sapiens) (UniProt Q5JTV8); assay: compound microarray binding of lysate hLAP1 – cell lysate, small-molecule microarray, COS7 lysate, 635/667 nm fluorescence, primary screen (AID 1116); conditions: 635 nm fluorescence, higher = more signal
[10] = biological target: Alpha-bungarotoxin (Bungarus multicinctus) (UniProt P60615); assay: compounds binding labelled alpha-BTX control protein – biochemical, small-molecule microarray, Alexa647 label, 635/667 nm fluorescence, artefact control for SMM control protein annotation, profiling panel (AID 1117); conditions: alpha-BTX-A647 binding fluorescence, higher = more signal
Albumin (Bos taurus) = Albumin (Bos taurus) (UniProt P02769); assay: compounds binding labelled BSA control protein – biochemical, small-molecule microarray, Alexa647 label, 635/667 nm fluorescence, artefact control for SMM control protein annotation, profiling panel (AID 1118); conditions: BSA-A647 binding, fluorescence 635 nm, higher = more signal;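 also: score merges 667 nm emission intensity and signal-to-noise per printed compound spot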
[11] = probe aXIP binding to arrayed compounds – biochemical, NeuroSMM set, 635/667 nm fluorescence, primary screen (AID 1119); conditions: small-molecule microarray, higher = more signal, called active from +8 up or from −8 down;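 also: probe is the protein aXip251-270 applied at 1 µg/mL to compound-printed slides; binding of probe to printed compounds measured as 667 nm fluorescence plus signal to noise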
[12] = probe aNOTCH3 binding on compound microarray – biochemical, small-molecule microarray, 635/667 nm fluorescence, primary screen (AID 1120); conditions: higher = more signal;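 also: probe is a biotin-tagged antibody raised against NOTCH3 rather than NOTCH3 protein; score merges spot fluorescence near 667 nm with spot signal to noise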
[13] = probe aNOTCH2 binding on compound microarray – biochemical, small-molecule microarray, 635/667 nm fluorescence, primary screen (AID 1121); conditions: higher = more signal;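 also: score merges feature fluorescence read at 667 nm with its signal to noise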
[14] = biological target: Carbonic anhydrase 2 (Homo sapiens) (UniProt P00918); assay: compounds binding carbonic anhydrase 2 – biochemical, small-molecule microarray, Alexa647-labelled CAII, profiling panel (AID 1122); conditions: CAII-A647 binding fluorescence, higher = more signal
[15] = COS7 lysate on small-molecule microarray, probe aHis, 635 nm (AID 1123); conditions: COS7 cell lysate, fluorescence, higher = more signal;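 also: z-score combines 667nm fluorescence intensity with signal-to-noise per printed compound spot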
[16] = probe aLAP1 signal on lysate-treated microarray – cell lysate, small-molecule microarray, COS7 lysate, primary screen (AID 1124); conditions: probe aLAP1, fluorescence, higher = more signal;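 also: lysate comes from COS7 cells expressing LAP1 and is applied at 0.3 µg/mL; score merges spot fluorescence near 667 nm with signal-to-noise over triplicate slides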
Sam68 (KHDRBS1) = assay: compounds binding KHDRBS1 protein – biochemical, small-molecule microarray, 635 nm fluorescence, primary screen (AID 1125); conditions: higher = more signal;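 also: score merges 667 nm channel intensity with signal to noise over triplicate slides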
[17] = system: Chordin-like protein 2 (CHRDL2); assay: compounds binding chordin-like 2 – biochemical, small-molecule microarray, 635 nm fluorescence, primary screen (AID 1126); conditions: fluorescence 635 nm, higher = more signal;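 also: printed compound slides probed with Chrdl2 protein at 4 µg/mL for 1 h at 4 C; score merges 667 nm emission intensity with signal to noise over three replicate slides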
[18] = biological target: Concanavalin-A (Canavalia ensiformis) (UniProt P02866); assay: compounds binding concanavalin A lectin – biochemical, small-molecule microarray, Alexa647 label, 635 nm, artefact control for SMM control protein annotation, primary screen (AID 1127); conditions: ConA-A647 binding fluorescence, higher = more signal;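 also: z combines 667 nm emission intensity with signal-to-noise across three replicate slides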
Sequence of Concanavalin-A (Canavalia ensiformis) (P02866 whole entry, looked up): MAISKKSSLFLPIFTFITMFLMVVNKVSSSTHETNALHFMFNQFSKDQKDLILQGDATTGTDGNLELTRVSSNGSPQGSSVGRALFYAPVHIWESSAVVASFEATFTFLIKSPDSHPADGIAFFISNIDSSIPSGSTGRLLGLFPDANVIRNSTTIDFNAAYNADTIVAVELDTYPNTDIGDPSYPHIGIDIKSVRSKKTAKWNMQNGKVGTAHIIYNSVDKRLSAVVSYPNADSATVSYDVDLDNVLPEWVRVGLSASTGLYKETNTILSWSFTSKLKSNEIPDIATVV

Sequence of Left-right determination factor 2 (Homo sapiens) (O00292 whole entry, looked up): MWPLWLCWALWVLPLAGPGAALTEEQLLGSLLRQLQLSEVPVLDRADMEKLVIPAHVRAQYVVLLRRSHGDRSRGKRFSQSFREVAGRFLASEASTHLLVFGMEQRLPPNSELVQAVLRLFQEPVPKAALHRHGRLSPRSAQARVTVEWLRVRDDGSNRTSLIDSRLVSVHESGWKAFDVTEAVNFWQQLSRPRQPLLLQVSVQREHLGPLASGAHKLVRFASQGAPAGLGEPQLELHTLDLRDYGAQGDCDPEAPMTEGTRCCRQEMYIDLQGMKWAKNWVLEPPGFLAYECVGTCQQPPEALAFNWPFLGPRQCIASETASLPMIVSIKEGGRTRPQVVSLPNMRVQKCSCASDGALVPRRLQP
Sequence of Torsin-1A-interacting protein 1 (Homo sapiens) (Q5JTV8 whole entry, looked up): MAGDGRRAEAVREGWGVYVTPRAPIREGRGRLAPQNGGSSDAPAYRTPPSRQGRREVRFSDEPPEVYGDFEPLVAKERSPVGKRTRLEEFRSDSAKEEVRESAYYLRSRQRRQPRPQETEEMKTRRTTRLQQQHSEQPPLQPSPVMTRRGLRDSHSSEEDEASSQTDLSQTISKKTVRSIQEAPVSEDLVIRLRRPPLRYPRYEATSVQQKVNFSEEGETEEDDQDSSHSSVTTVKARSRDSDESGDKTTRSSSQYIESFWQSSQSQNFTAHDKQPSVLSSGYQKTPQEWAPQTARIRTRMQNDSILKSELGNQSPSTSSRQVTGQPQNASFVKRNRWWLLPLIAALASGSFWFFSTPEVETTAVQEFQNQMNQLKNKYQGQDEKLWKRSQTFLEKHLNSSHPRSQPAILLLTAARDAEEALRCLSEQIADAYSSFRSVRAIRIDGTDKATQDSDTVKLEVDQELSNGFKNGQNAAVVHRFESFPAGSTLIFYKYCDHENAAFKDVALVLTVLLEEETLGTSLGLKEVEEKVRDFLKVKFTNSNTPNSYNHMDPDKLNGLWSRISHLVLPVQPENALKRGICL
Sequence of Albumin (Bos taurus) (P02769 whole entry, looked up): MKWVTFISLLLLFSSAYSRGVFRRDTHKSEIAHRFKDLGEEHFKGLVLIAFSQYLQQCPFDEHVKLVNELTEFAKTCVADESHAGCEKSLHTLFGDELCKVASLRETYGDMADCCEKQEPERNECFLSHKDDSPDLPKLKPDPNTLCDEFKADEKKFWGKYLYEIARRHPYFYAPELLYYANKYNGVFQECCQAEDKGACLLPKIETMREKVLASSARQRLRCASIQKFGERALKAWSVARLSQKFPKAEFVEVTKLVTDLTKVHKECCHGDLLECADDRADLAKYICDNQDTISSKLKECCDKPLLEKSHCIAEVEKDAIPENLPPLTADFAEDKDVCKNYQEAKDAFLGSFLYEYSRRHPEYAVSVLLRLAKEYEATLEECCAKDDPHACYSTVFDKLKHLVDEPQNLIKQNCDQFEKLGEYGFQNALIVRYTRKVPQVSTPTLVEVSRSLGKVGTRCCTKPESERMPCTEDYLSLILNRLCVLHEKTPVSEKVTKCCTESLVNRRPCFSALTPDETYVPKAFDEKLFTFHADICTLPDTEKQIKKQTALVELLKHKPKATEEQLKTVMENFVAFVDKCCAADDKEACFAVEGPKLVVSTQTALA
Sequence of Alpha-bungarotoxin (Bungarus multicinctus) (P60615 whole entry, looked up): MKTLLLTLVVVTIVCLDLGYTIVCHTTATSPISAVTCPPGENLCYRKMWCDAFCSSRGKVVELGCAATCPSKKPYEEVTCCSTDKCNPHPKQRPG

Row | SMILES | composite z-score [1] | z-score [2] | composite z-score [3] | composite z-score [4] | composite z-score [5] | composite z-score [6] | composite z-score [7] | composite z-score [8] | composite z-score [9] | composite z-score [10] | composite z-score (Albumin (Bos taurus)) | composite Z-score [11] | composite z-score [12] | composite z-score [13] | composite z-score [14] | composite z-score [15] | composite z-score [16] | composite z-score (Sam68 (KHDRBS1)) | composite z-score [17] | composite z-score [18]
1 | COC(=O)C(CC#Cc1ccc2c(c1)[C@]1(C(=O)N2)[C@H](C(=O)N2CCN(c3ncccn3)CC2)[C@H]2C(=O)O[C@H](c3ccccc3)[C@H](c3ccccc3)N2[C@@H]1c1ccc(O)cc1)C(=O)OC | 0.335 | -1.66 | 0.813 | 2.18 | 1.36 | 0.436 | 0.87 | 1.16 | 2.45 | 2.29 | -0.542 | 0.939 (inactive) | 0.972 | 0.279 | 0.636 | 2.38 | 0.97 | 1.28 | 1.08 | 1.21
2 | CO[C@H]1O[C@H](CO)[C@@H](OC(=O)Nc2cccc(F)c2)[C@H](OC(=O)Nc2ccc3c(c2)OCO3)[C@@H]1OC(=O)Nc1ccc2c(c1)OCO2 | 1.5 | -1.14 | -0.0699 | 0.911 | -1.04 | 0.0186 | 0.214 | 0.724 | 1.46 | 1.02 | 0.364 | 0.942 (inactive) | 0.15 | -0.0247 | 0.753 | 1.64 | 0.678 | 1.32 | 0.149 | 0.708
3 | CCOC(=O)C[C@H]1[C@H](OC(=O)c2cc3ccccc3oc2=O)[C@@H](NC(=O)c2ccc(-c3ccccc3)cc2)c2cc(OCCCO)ccc2N1C(=O)Cc1ccc(OC)cc1 | 0.697 | -0.971 | 0.497 | -0.0241 | -0.273 | -0.0735 | -0.0035 | 0.179 | 0.674 | 0.731 | 0.0146 | 0.243 (inactive) | 0.213 | -0.0578 | 0.383 | 1.07 | 0.774 | 0.864 | 0.346 | 0.833
4 | [N-]=[N+]=Nc1ccccc1C[C@]1(C(N)=O)COC(c2ccc(OCCCO)cc2)=N1 | 0.66 | -1.17 | -0.899 | 0.707 | 0.694 | -0.0462 | 0.486 | 0.381 | 1.02 | -0.364 | 0.66 | 0.745 (inactive) | 0.148 | 0.105 | 0.77 | 2.98 | 1.46 | 0.0271 | -0.324 | -0.401
5 | COc1cc(Cc2cc3c(c(-c4ccccc4)n2)[Si](C(C)C)(C(C)C)OC3)cc(OC)c1OC | -1.82 | 0.385 | 0.363 | -0.651 | -0.0062 | -0.175 | 0.915 | -0.359 | -0.181 | 1.34 | -1.25 | 0.23 (inactive) | -0.0682 | -0.0028 | 0.153 | -0.317 | -0.27 | -1.26 | 0.296 | -0.264
6 | [N-]=[N+]=NCc1ccccc1[C@H]1OC(c2ccc(OCCCO)cc2)=N[C@@]1(Cc1ccccc1N=[N+]=[N-])C(N)=O | 1.44 | -1 | 0.373 | 1.1 | 0.613 | 0.117 | -0.111 | 0.924 | 0.154 | 1.03 | 0.884 | 0.385 (inactive) | 0.339 | -0.229 | 0.743 | 2.72 | -0.182 | 1.27 | -0.0265 | 1.08
7 | C=CCOC(=O)[C@H]1[C@@H]2C(=O)O[C@@H](c3ccccc3)[C@@H](c3ccccc3)N2[C@@H](c2ccc(OCCOC(=O)[C@H]3C[C@H]4C(=O)NCC(=O)N4[C@H]3c3ccc(O)cc3)cc2)[C@]12C(=O)Nc1ccccc12 | 1.44 | -2.07 | 0.506 | 1.18 | -0.237 | -0.0758 | -0.16 | -0.217 | 1.05 | 1.77 | -0.501 | 1.19 (inactive) | 0.948 | -0.0631 | 0.6 | 1.67 | 0.96 | 1.29 | 0.815 | 1.18
8 | C=C[C@H](C)[C@@H](OC(=O)Nc1ccc(SC)cc1)c1ccc(OCCO)cc1 | 1.3 | -0.931 | -0.396 | 0.19 | 0.601 | -0.0792 | -0.0643 | 0.958 | 0.248 | 0.438 | 0.312 | 0.794 (inactive) | 0.137 | -0.0008 | 0.397 | 1.59 | 0.471 | 0.157 | 0.28 | 0.272
9 | COCCOC(=O)N1C(=O)[C@@]2(c3cc(C#CC4=CCCCC4)ccc31)[C@H](c1ccc(O)cc1)N1[C@H](c3ccccc3)[C@H](c3ccccc3)OC(=O)[C@H]1[C@@H]2C(=O)N1CCc2cc(OC)c(OC)cc2C1 | 1.06 | -0.993 | -0.231 | 1.12 | 0.516 | -0.0332 | 0.0796 | 0.453 | 2.23 | 0.924 | 0.699 | -0.007 (inactive) | -0.0014 | -0.0454 | 0.468 | 2.29 | 0.743 | 1.28 | -0.329 | 0.753
10 | Cc1ccc(S(=O)(=O)N2[C@@H](c3ccccc3)C(C(=O)O)=CC[C@H]2c2ccc(F)cc2)cc1 | 1.46 | -0.547 | -1.25 | -0.599 | -0.388 | 0.108 | -0.291 | 0.325 | 1.94 | 1.18 | 0.458 | 0.615 (inactive) | -0.0044 | -0.116 | 0.893 | 3.31 | 1.72 | 1.18 | -1.09 | -0.177
